Four compounds from PubChem BioAssay (NCI) can be followed below.

About 83,000 compounds went through this panel and 20% of them were active in at least one assay; those are over-represented in the sample as a whole.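 The test compound was applied at a single concentration to cells in 96-well plates for 48 hours, and percent growth was recorded.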 Unmarked numbers belong to inactive results. Activity calls are given as the source filed them. Rule for the calls: active = growth percent below 10; inactive = the rest.

The experiment relates to HL-60(TB) leukemia. Description: NCI-60 one-dose screen, 48 h (100 = growth as untreated, 0 = no growth, -100 = all killed). To be noted: 10 µM unless noted.
Consider `O=C(N/N=C/c1ccc(F)cc1)c1ccccc1Nc1cccc(C(F)(F)F)c1`, for which the growth is 88.1%.
The value for `CCCCCOc1ccc(/C=N/Nc2cc(C)nc3ccc(Br)cc23)cc1` was -2.49% (active); that for `CCC1=C[C@@H]2CN(C1)Cc1c([nH]c3ccccc13)[C@@](C(=O)OC)(c1cc3c(cc1OC)N(C=O)[C@H]1[C@@](O)(C(=O)OC)[C@H](OC(C)=O)[C@]4(CC)[C@@H]5C[C@@H]5CN5CC[C@]31[C@@H]54)C2` was -19.4% (active).
Regarding `COc1cc(OC)c(/C=C/C(=O)c2c(OC)cc(OC)cc2OC)c(OC)c1`, the growth was -25.1% (active).
